Test results from PubChem BioAssay (NCI).
The panel holds about 79,000 compounds, 15% with a hit somewhere; the sample as a whole holds those more often. Unmarked numbers belong to inactive results. Calls of active or inactive are those of the source. Cut-off read from the data, not from the text of the source: active = growth inhibition above about 70%; inactive = the rest.

Assays:
[1] = NCI Yeast Anticancer Drug Screen. Data for the rad50 strain (AID 155);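 note: 0% = growth of vehicle-only cultures of the same strain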; details: S. cerevisiae rad50 strain growth inhibition; at 50.0 µM; stronger effect = higher value
Outline: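 Cells are treated with compound, grown, and their growth is then scored against vehicle-only cultures of the same repair-deficient yeast strain.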

[2] = NCI Yeast Anticancer Drug Screen. Data for the mec2-1 strain (AID 157); details: S. cerevisiae mec2-1 strain, at 50.0 µM, stronger effect = higher value
Outline: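 Vehicle-treated cultures served as reference for growth inhibition of compound-exposed mec2-1 yeast.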

[3] = NCI Yeast Anticancer Drug Screen. Data for the sgs1 mgt1 strain (AID 161);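 note: 0% = growth of cultures given vehicle only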; details: S. cerevisiae sgs1 mgt1 strain, at 50.0 µM, stronger effect = higher value
Outline: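 Test agents were incubated with a DNA-repair-mutant yeast strain. Growth was then read and compared against vehicle-treated controls.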

[4] = NCI Yeast Anticancer Drug Screen. Data for the cln2 rad14 strain (AID 165);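 note: 0% = growth equal to vehicle treated cultures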; details: S. cerevisiae cln2 rad14 strain, at 50.0 µM, stronger effect = higher value
Outline: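 Each compound was tested on cln2 rad14 yeast. Inhibition of growth was calculated against vehicle-exposed controls.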

[5] = NCI Yeast Anticancer Drug Screen. Data for the bub3 strain (AID 167); details: S. cerevisiae bub3 mutant strain, at 50.0 µM, stronger effect = higher value
Outline: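 Part of a panel of yeast mutants defective in DNA damage repair or cell cycle regulation. Each strain is grown with compound, and inhibition is calculated relative to solvent-treated cultures.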

[6] = NCI Yeast Anticancer Drug Screen. Data for the mlh1 rad18 strain (AID 175); details: S. cerevisiae mlh1 rad18 strain growth inhibition; at 50.0 µM; stronger effect = higher value
Outline: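 Vehicle-treated cultures served as the reference for growth inhibition in a yeast strain carrying DNA damage repair alterations exposed to each compound.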

| SMILES | growth inhibition [1] | growth inhibition [2] | growth inhibition [3] | growth inhibition [4] | growth inhibition [5] [%] | growth inhibition [6] |
| --- | --- | --- | --- | --- | --- | --- |
| CCN(CC)CC(O)Cn1cnc2c(=S)nc[nH]c21 (configuration not stated) | 8.7% | -4.05% | -3.45% | 4.9% | 1.45 | -4.45% |
| Nc1ccc(N)c(Cl)c1 | -19.4% | -15.8% | -19.8% | 14.7% | -7.3 | -2.85% |
| O=S1Cc2nc3ccccc3n2C1c1c(F)cccc1F (configuration not stated) | 1.25% | -6.1% | -4% | 21.6% | 3.6 | -18.8% |
| COc1ccc(CCNC(=O)Cc2ccccc2CCO)cc1OC | 13.9% | -6.85% | -29.5% | -3.75% | -43.9 | -20.1% |
| COc1ccc(/C=C2\NC(=O)NC2=O)cc1Br | 11.8% | 10.4% | 2.65% | 7% | 9.1 | 8.5% |
| COc1cc(Cn2c(=S)ss/c2=N\C(=S)N(C)C)cc(OC)c1OC | 1.7% | 4.45% | -0.4% | 6.45% | -2.25 | -12% |
| CCCCCc1[nH]c(=O)[nH]c(=O)c1S(=O)(=O)N1CCCCC1 | 0.15% | 28.4% | 18.7% | 3.4% | 25.9 | 18.2% |
| N#C/C(=N\NC(=O)c1ccccc1Cl)c1ccccc1Cl | 89.5% (active) | 79.3% (active) | 83% (active) | 82.2% (active) | 67.3 | 77.8% (active) |
| Brc1ncccn1 | 23.8% | -16.9% | 0.65% | 17.9% | 7.75 | 14.8% |
| CC(=O)CC(=O)CC(C)C.CC(=O)CC(=O)CC(C)C.[Cu] | 17.2% | 17.5% | 6.25% | -16.1% | -3.2 | 37.7% |
| [Cl][Tb]([Cl])[Cl] | 16.4% | 8% | 31.8% | 40.1% | 37.2 | 29% |
| CCOC(=O)NC(=O)c1cn(C2CCCCC2)c(=O)[nH]c1=O | -14.2% | -3.95% | -5.9% | 21.9% | -0.7 | 3.35% |
| C/C(=C\CNc1ncnc2c1ncn2CCC(=O)OC(C)(C)C)CO | -12.3% | -8.7% | -49.1% | 13.1% | 5.6 | -17.6% |
| CS/C(=N/S(=O)(=O)c1ccccc1)NNC(=S)Nc1ccc(C(C)C)cc1 | 14% | -12.6% | 27.2% | 22.6% | 28.3 | 25.9% |
| CN(C)CCCN1C=CC(=C2C(=O)c3ccccc3C2=O)C=C1 | 3.1% | 20.8% | 10.3% | 34.9% | 8.5 | -0.95% |
| COC1=C(NCCc2ccccc2)C(=O)C(OC)=C(NCCc2ccccc2)C1=O | -43.2% | -4.7% | 18.9% | -22.3% | 1.5 | -11.6% |
| COc1ccccc1NC(=O)NC1CCCCC1 | -2.8% | -4.65% | -8.2% | -88% | 5.5 | -15.2% |
| O=C(O)CCc1ccccc1CC(=O)O | 12.8% | -9.95% | -10.8% | -10.1% | -12.3 | 13.2% |
| COc1cc2c(c3c1c(=O)c1ccccc1n3C)C=CC(C)(C)O2 | 10.9% | -13.9% | 22.7% | 11.2% | 4.75 | 9.9% |

| SMILES | growth inhibition [1] | growth inhibition [2] | growth inhibition [3] | growth inhibition [4] | growth inhibition [5] [%] | growth inhibition [6] |
| --- | --- | --- | --- | --- | --- | --- |
| C=C(C)C(=O)OC1CC2(C)OC2CC(OC(C)=O)/C(C)=C/C2OC(=O)C(=C)C21 (configuration not stated) | 20.8% | 49.7% | 31.7% | 39.5% | 46.6 | -7.5% |
| O=C1C(O)=C(Cl)C(=O)C(OC2=C(Cl)C(=O)C(OC3=C(Cl)C(=O)C(OC4=C(Cl)C(=O)C(Cl)=C(Cl)C4=O)=C(Cl)C3=O)=C(Cl)C2=O)=C1Cl | 9.55% | 3.5% | -17.3% | -4.3% | -2.35 | 22.3% |
| N#CC(C#N)=CNc1cccc(Cl)c1 | 34% | 9.8% | 29.2% | 9.45% | -1.05 | 18.5% |
| CCC1NC(N=Nc2ccc([N+](=O)[O-])cc2)(P(=O)(OC(C)C)OC(C)C)OC1=O (configuration not stated) | 44.5% | -43.5% | 16.1% | -15.8% | 17.5 | 10.8% |
| O=S(=O)(c1ccccc1)c1ccccn1 | -13.1% | -13.2% | -19.9% | 6.2% | 3.7 | -22.1% |
| C/C(C#N)=C1/Nc2ccccc2NC1=O | 0.55% | 9.25% | -24.6% | -10.4% | 15.1 | 4.55% |
| CC([O-])=C1C(=O)c2ccccc2C1=O.CC([O-])=C1C(=O)c2ccccc2C1=O.CC[O-].CC[O-].[Ti+4] | 19.4% | 27.6% | 55.4% | 29% | 37.8 | 36.5% |
| Cc1ncc([N+](=O)[O-])n1CCCl | -1.8% | 12.2% | 3.35% | -27.2% | -0.15 | -4.35% |
| CCOC(=O)C(CO)NC(=O)c1cnc2ccccc2c1 (configuration not stated) | 16.4% | 1.65% | 13.1% | -29.8% | -30.4 | 12.8% |
| O=P1(O)c2ccccc2Oc2ccccc21 | -4% | -2.2% | 7.45% | 2.9% | -0.95 | -44.5% |
| CC(=O)Nc1ncn(C)c1S(N)(=O)=O | -4.3% | -19.1% | -1.45% | -16.3% | -7.9 | 15.5% |
| CN(C)C(=S)Oc1ccc([N+](C)(C)C)cc1 | -3.7% | 3.55% | 2.5% | -4.6% | 3.15 | -1% |
| Cc1cc(Cl)nc2ccc(Cc3ccc(Cl)cc3)cc12 | 16.7% | -2.65% | -5.2% | 11.9% | 11.1 | -10.1% |
| O=NC1C(Cl)C2CC1C1COCC21 (configuration not stated) | -16% | -9.55% | -9.05% | -30.1% | 1 | -7.05% |
| CC1(C)CCCCC1=O | -0.15% | -1.8% | 7.1% | 22.1% | 26.1 | -14.3% |
| Cc1cccc[n+]1CC(=O)c1ccccc1[N+](=O)[O-] | -5% | 6.85% | -3.3% | -6.55% | -20.6 | 8.1% |
| c1ccc2c(c1)C1C3c4ccccc4C1C1C2C31 | 5.1% | 12.1% | -0.1% | 2.6% | 3.5 | -2.8% |
| Cc1cccc(-c2cc(=O)c3cccnc3[nH]2)c1 | 2.05% | -1.45% | 9.35% | 4.05% | -13 | 1.25% |
